Source: the supplement of paper PMC8728848
Many of the other results were omitted from the sample, so the strongest signals are more common in it than they were.

Tests used:
Assay in all cases: glycan array binding signal (z-score within array); higher = stronger binding
Settings in all cases: glycan notation: IUPAC condensed, linker removed
[1] = target: Fuc(a1-2)Gal(b1-4)GlcNAc(b1-3)Gal(b1-4)GlcNAc
Summary of the method: (§1)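 Columns mapping to the same glycan were averaged after glycan names were converted to IUPAC-condensed notation. The data come from 3228 arrays in the Consortium for Functional Glycomics database, limited to those with an available protein sequence. Binding is reported as a within-array Z-score averaged across arrays of one protein sequence and across linkers.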

[2] = target: Fuc(a1-2)Gal(b1-4)[Fuc(a1-3)]GlcNAc(b1-3)Gal(b1-4)[Fuc(a1-3)]GlcNAc
Summary of the method: as §1

[3] = target: Fuc(a1-2)[Gal(a1-3)]Gal(b1-4)[Fuc(a1-3)]GlcNAc
Summary of the method: as §1

[4] = target: Fuc(a1-3)[Gal(b1-4)]GlcNAc(b1-2)Man(a1-3)[Fuc(a1-3)[Gal(b1-4)]GlcNAc(b1-2)Man(a1-6)]Man(b1-4)GlcNAc(b1-4)[Fuc(a1-6)]GlcNAc
Summary of the method: as §1

[5] = target: Gal(a1-3)Gal(b1-4)[Fuc(a1-3)]GlcNAc(b1-2)Man(a1-3)[Gal(a1-3)Gal(b1-4)[Fuc(a1-3)]GlcNAc(b1-2)Man(a1-6)]Man(b1-4)GlcNAc(b1-4)GlcNAc
Summary of the method: as §1

[6] = target: Gal(a1-3)GalNAc
Summary of the method: as §1

[7] = target: Gal(a1-6)Glc
Summary of the method: as §1

[8] = target: Gal(b1-3)Gal(b1-4)GlcNAc
Summary of the method: as §1

[9] = target: Gal(b1-3)GalNAc
Summary of the method: as §1

[10] = target: Gal(b1-3)GalNAc(a1-3)[Fuc(a1-2)]Gal(b1-4)GlcNAc
Summary of the method: as §1

[11] = target: Gal(b1-3)GlcNAc(b1-2)Man(a1-3)[Gal(b1-3)GlcNAc(b1-2)Man(a1-6)]Man(b1-4)GlcNAc(b1-4)[Fuc(a1-6)]GlcNAc
Summary of the method: as §1

[12] = target: Gal(b1-3)[Fuc(a1-4)]GlcNAc(b1-3)Gal(b1-4)[Fuc(a1-3)]GlcNAc
Summary of the method: as §1

[13] = target: Gal(b1-4)GlcNAc(b1-2)Man(a1-6)Man(b1-4)GlcNAc(b1-4)GlcNAc
Summary of the method: as §1

[14] = target: Gal3S(b1-4)Glc6S
Summary of the method: as §1

[15] = target: Gal3S(b1-4)GlcNAc6S
Summary of the method: as §1

[16] = target: Gal3S6S(b1-4)GlcNAc6S
Summary of the method: as §1

[17] = target: Gal6S(b1-4)GlcNAc
Summary of the method: as §1

[18] = target: GlcNAc(a1-4)Gal(b1-4)GlcNAc(b1-3)Gal(b1-4)GlcNAc
Summary of the method: as §1

[19] = target: GlcNAc(b1-2)Man(a1-3)[GlcNAc(b1-2)Man(a1-6)]Man(b1-4)GlcNAc(b1-4)[Fuc(a1-6)]GlcNAc
Summary of the method: as §1

[20] = target: GlcNAc(b1-3)[GlcNAc(b1-6)]GalNAc
Summary of the method: as §1

[21] = target: GlcNAc(b1-4)GlcNAc(b1-4)GlcNAc(b1-4)GlcNAc(b1-4)GlcNAc
Summary of the method: as §1

[22] = target: GlcNAc3Prop(b1-4)GlcNAc
Summary of the method: as §1

[23] = target: Man(a1-2)Man(a1-3)[Man(a1-2)Man(a1-6)]Man
Summary of the method: as §1

[24] = target: Man(a1-6)Man
Summary of the method: as §1

[25] = target: Neu5Ac(a2-3)Gal(b1-4)GlcNAc(b1-3)Gal(b1-4)[Fuc(a1-3)]GlcNAc
Summary of the method: as §1

[26] = target: Neu5Gc(a2-3)Gal(b1-4)GlcNAc
Summary of the method: as §1

[27] = target: Fuc(a1-2)Gal(b1-4)GlcNAc(b1-3)Gal(b1-4)GlcNAc(b1-3)Gal(b1-4)GlcNAc
Summary of the method: as §1

[28] = target: Fuc(a1-2)Gal(b1-4)[Fuc(a1-3)]GlcNAc(b1-3)Gal(b1-4)[Fuc(a1-3)]GlcNAc(b1-3)Gal(b1-4)[Fuc(a1-3)]GlcNAc
Summary of the method: as §1

[29] = target: Fuc(a1-2)[GalNAc(a1-3)]Gal(b1-4)GlcNAc
Summary of the method: as §1

[30] = target: Fuc(a1-3)GlcNAc
Summary of the method: as §1

[31] = target: Gal(a1-4)Gal(b1-4)Glc
Summary of the method: as §1

[32] = target: Gal(b1-2)Gal
Summary of the method: as §1

[33] = target: Gal(b1-3)GalNAc(b1-4)[Neu5Ac(a2-3)]Gal(b1-4)Glc
Summary of the method: as §1

[34] = target: Gal(b1-4)GlcNAc
Summary of the method: as §1

[35] = target: Gal(b1-4)GlcNAc(b1-3)Gal(b1-4)[Fuc(a1-3)]GlcNAc(b1-3)Gal(b1-4)[Fuc(a1-3)]GlcNAc
Summary of the method: as §1

[36] = target: Gal3S(b1-4)GlcNAc
Summary of the method: as §1

[37] = target: Gal4S6S(b1-4)GlcNAc
Summary of the method: as §1

[38] = target: Gal6S(b1-4)Glc6S
Summary of the method: as §1

[39] = target: Glc(a1-4)Glc
Summary of the method: as §1

[40] = target: Glc(a1-6)Glc(a1-6)Glc
Summary of the method: as §1

[41] = target: Glc(b1-4)Glc
Summary of the method: as §1

[42] = target: Man(a1-2)Man(a1-2)Man(a1-6)[Man(a1-3)]Man
Summary of the method: as §1

[43] = target: Neu5Ac(a2-3)[GalNAc(b1-4)]Gal(b1-4)Glc
Summary of the method: as §1

[44] = target: Neu5Gc(a2-3)Gal(b1-4)Glc
Summary of the method: as §1

[45] = target: Neu5Ac(a2-3)Gal(b1-3)[Neu5Ac(a2-6)]GlcNAc(b1-3)[Fuc(a1-3)[Gal(b1-4)]GlcNAc(b1-6)]Gal(b1-4)Glc
Summary of the method: as §1

[46] = target: Neu5Ac(a2-3)Gal(b1-4)GlcNAc(b1-2)Man
Summary of the method: as §1

[47] = target: Neu5Ac(a2-3)Gal(b1-4)[Fuc(a1-3)]GlcNAc(b1-3)Gal(b1-4)[Fuc(a1-3)]GlcNAc(b1-3)Gal(b1-4)[Fuc(a1-3)]GlcNAc
Summary of the method: as §1

[48] = target: Neu5Ac(a2-3)Gal(b1-4)[Fuc(a1-3)]GlcNAc(b1-3)GalNAc
Summary of the method: as §1

[49] = target: Neu5Ac(a2-6)Gal(b1-4)GlcNAc(b1-3)Gal(b1-4)GlcNAc(b1-3)Gal(b1-4)GlcNAc
Summary of the method: as §1

[50] = target: Neu5Ac(a2-6)Gal(b1-4)GlcNAc(b1-6)GalNAc
Summary of the method: as §1

[51] = target: Neu5Ac(a2-8)Neu5Ac(a2-3)Gal(b1-3)GalNAc(b1-4)[Neu5Ac(a2-8)Neu5Ac(a2-3)]Gal(b1-4)Glc
Summary of the method: as §1

[52] = target: Neu5Ac(b2-6)GalNAc
Summary of the method: as §1

[53] = target: Neu5Ac9Ac(a2-3)Gal(b1-3)GlcNAc
Summary of the method: as §1

B1: FedF (Escherichia coli), Q47212 (protein)
chain: MRLKYILIIPLLLISLSVFASTLQVDKSVSYDWINSSASSAQVTGTLLGTGKTNTTQMPALYTWQHQIYNVNFIPSSSGTLTCQAGTILVWKNGRETQYALECRVSIHHSSGSINESQWGQQSQVGFGTACGNKKCRFTGFEISLRIPPNAQTYPLSSGDLKGSFSLTNKEVNWSASIYVPAIAKSYRLDTSITLPDTVNLKQNQATPVYYTFSAPSVSNTITGIPNQNDMPSSNVKLTIGPIQSKTTALYVQPDATGSWYDLSKSITMTVVKSSMLNFKGINAKPGNVTLSVPIVFEIQ
glycan array binding signal (z-score) [1]: -0.446 | glycan array binding signal (z-score) [2]: -0.053 | glycan array binding signal (z-score) [3]: 0.755 | glycan array binding signal (z-score) [4]: -0.17 | glycan array binding signal (z-score) [5]: -0.084 | glycan array binding signal (z-score) [6]: -0.219 | glycan array binding signal (z-score) [7]: 0.241 | glycan array binding signal (z-score) [8]: -0.144 | glycan array binding signal (z-score) [9]: -0.092 | glycan array binding signal (z-score) [10]: -0.088 | glycan array binding signal (z-score) [11]: 0.741 | glycan array binding signal (z-score) [12]: -0.274 | glycan array binding signal (z-score) [13]: 0.184 | glycan array binding signal (z-score) [14]: 1.04 | glycan array binding signal (z-score) [15]: 0.729 | glycan array binding signal (z-score) [16]: 1.97 | glycan array binding signal (z-score) [17]: 0.402 | glycan array binding signal (z-score) [18]: 0.918 | glycan array binding signal (z-score) [19]: 1.99 | glycan array binding signal (z-score) [20]: -0.248 | glycan array binding signal (z-score) [21]: -0.269 | glycan array binding signal (z-score) [22]: 13.7 | glycan array binding signal (z-score) [23]: 0.257 | glycan array binding signal (z-score) [24]: -0.145 | glycan array binding signal (z-score) [25]: -0.292 | glycan array binding signal (z-score) [26]: -0.223

B2: FaeGac (Escherichia coli) (protein)
chain: WMTGDFNGSVDIGGSITADDYRQKWEWKVGTGLNGFGNVLNDLTNGGTKLTITVTGNKPILLGRTKEAFATPVTGGVDGIPHIAFTDYEGASVVLRNPDGETNKKGLAYFVLPMKNAEGTKVGSVKVNASYAGVLGRGGVTSADGELLSLFADGLSSIFYGGLPRGSELSAGSAAAERTKLFGSLSRNDILGQIQRVNANITSLVDVAGSYRENMEYTDGTVVSAAYALGIANGQTIEATFNQAVTTSTQWSAPLNVAITYY
glycan array binding signal (z-score) [1]: -0.23 | glycan array binding signal (z-score) [27]: -0.359 | glycan array binding signal (z-score) [28]: -0.161 | glycan array binding signal (z-score) [29]: -0.577 | glycan array binding signal (z-score) [30]: 0.65 | glycan array binding signal (z-score) [31]: -0.179 | glycan array binding signal (z-score) [32]: 0.274 | glycan array binding signal (z-score) [33]: -0.107 | glycan array binding signal (z-score) [34]: -0.506 | glycan array binding signal (z-score) [35]: 0.771 | glycan array binding signal (z-score) [36]: 0.384 | glycan array binding signal (z-score) [16]: -0.43 | glycan array binding signal (z-score) [37]: -0.495 | glycan array binding signal (z-score) [38]: 0.68 | glycan array binding signal (z-score) [39]: 10.9 | glycan array binding signal (z-score) [40]: 6.96 | glycan array binding signal (z-score) [41]: 2.95 | glycan array binding signal (z-score) [42]: 2.13 | glycan array binding signal (z-score) [43]: 0.008 | glycan array binding signal (z-score) [44]: -0.764

B3: OrfX (Escherichia coli), Q9X4B6_ECOLX (protein)
chain: MIKIARIAVTLGLLSSLGAQAYAAGLVVNDNDLRNDLAWLSDRGVIHLSLSTWPLSQEEIARALKKAKPSYSSEQVVLARINQRLSALKADFRVTGYTSTDQPGTPQGFGQTQPADNSLGLAFNNSGEWWDVHLQGNVEGGERISNGSRFNANGAYGAVKFWNQWLSFGQVPQWWGPGYEGSLIRGDAMRPMTGFLMQRAEQAAPETWWLRWVGPWQYQISASQMNQYTAVPHAKIIGGRFTFTPFQSLELGASRIMQWGGEGRPQSFSSFWDGFTGHDNTGTDNEPGNQLAGFDFKFKLEPTLGWPVSFYGQMVGEDESGYLPSANMFLGGVEGHHGWGKDTVNWYVEAHDTRTNMSRTNYSYTHHIYKDGYYQQGYPLGDAMGGDGQLIAGKVELITEDNQRWSTRLVYAKVNPENQSINKAFPHADTLKGLQLGWSGDVYQSVRLNTSLWYTNANNSDSDDVGASAGIEIPFSL
glycan array binding signal (z-score) [45]: -0.357 | glycan array binding signal (z-score) [46]: 7.89 | glycan array binding signal (z-score) [47]: -0.34 | glycan array binding signal (z-score) [48]: 7.1 | glycan array binding signal (z-score) [49]: -0.288 | glycan array binding signal (z-score) [50]: 3.4 | glycan array binding signal (z-score) [51]: -0.409 | glycan array binding signal (z-score) [52]: -0.166 | glycan array binding signal (z-score) [53]: -0.162
